The source of these data is PubChem BioAssay (NCATS).

Structures are written as SMILES. Records with an inconclusive call do not appear. Where a call stands in place of a potency, no number is given. Calls of active or inactive are those of the source. Unless noted, calls follow the shape of the dose curve; as a rule, active = well fitted inhibition curve with a large enough effect; inconclusive = small, poorly fitted or top-dose-only effect, or effect the other way; inactive = flat fitted curve, though single readings scatter.

A short description of experiment [1]: qHTS for Inhibitors of Plasmodium falciparum (CP250) proliferation (AID 504320). The procedure, abridged:
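Erythrocytes infected with P. falciparum line (0.3% parasitemia, 2.5% hematocrit final) incubated with compounds 72 h at 37 °C, 5% CO2; SYBR Green lysis buffer added, fluorescence read next day. Normalized to 0.29 uM artemisinin and DMSO.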
(In general: qHTS replaces the single test concentration by a dilution series.)

The target of experiment [2] is Atrial natriuretic peptide receptor 1 (Homo sapiens) (UniProt P16066). Kind of experiment: Natriuretic polypeptide receptor (hNpr1) antagonism - Pilot CMLD screen (AID 1347052; calls by dose curve;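 also: HEK293 cells with hNpr1 stimulated by hNppA peptide at 0.1 nM; cGMP level read as GloSensor luciferase luminescence after agonist stimulation; series mostly up to about 9.2 µM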).
Chain of Atrial natriuretic peptide receptor 1 (Homo sapiens) (P16066 whole entry, looked up): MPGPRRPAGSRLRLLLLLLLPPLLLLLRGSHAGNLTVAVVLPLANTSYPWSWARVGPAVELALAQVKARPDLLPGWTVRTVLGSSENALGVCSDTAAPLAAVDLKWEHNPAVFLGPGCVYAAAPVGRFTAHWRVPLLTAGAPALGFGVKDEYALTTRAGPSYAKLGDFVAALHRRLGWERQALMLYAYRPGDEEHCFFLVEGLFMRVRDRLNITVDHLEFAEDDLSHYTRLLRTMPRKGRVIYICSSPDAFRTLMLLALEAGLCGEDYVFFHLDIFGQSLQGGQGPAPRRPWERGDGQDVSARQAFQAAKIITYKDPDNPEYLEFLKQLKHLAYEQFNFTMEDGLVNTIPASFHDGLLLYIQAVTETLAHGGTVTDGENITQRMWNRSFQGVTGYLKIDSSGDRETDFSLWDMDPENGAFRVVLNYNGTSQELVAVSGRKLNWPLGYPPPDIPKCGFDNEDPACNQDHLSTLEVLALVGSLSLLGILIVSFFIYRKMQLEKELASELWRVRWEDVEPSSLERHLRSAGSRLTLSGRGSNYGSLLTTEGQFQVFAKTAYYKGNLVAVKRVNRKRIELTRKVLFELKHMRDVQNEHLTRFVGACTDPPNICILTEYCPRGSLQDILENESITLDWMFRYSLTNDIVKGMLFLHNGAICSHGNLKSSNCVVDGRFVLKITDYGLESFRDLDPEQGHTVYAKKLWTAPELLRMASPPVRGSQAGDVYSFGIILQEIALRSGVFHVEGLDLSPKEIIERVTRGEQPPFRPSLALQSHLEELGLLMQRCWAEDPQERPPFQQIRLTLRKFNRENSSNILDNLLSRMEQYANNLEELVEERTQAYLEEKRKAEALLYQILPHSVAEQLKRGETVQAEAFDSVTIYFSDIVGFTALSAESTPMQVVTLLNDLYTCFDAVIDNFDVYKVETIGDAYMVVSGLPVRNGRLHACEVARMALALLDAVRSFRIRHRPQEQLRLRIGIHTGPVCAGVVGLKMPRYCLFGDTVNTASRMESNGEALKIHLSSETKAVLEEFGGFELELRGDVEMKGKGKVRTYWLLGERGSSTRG

As to `CCOC(=O)CN1C(=O)[C@]2(O[C@H](COc3ccccc3)CC3=C2CCC3)c2ccccc21`, the Potency result in experiment [1] and in experiment [2] was “inactive” throughout.
